Compounds with a hit are over-represented: about 0.52% of the library has one in this group of screens.
Sa helicase inh = blocks Staphylococcus aureus DNA helicase | purified S. aureus helicase, fluorescence unwinding assay | inhibition, % (test concentration not listed) | hit rate 0.05% among 120,000 | AID 485395; in the data active means inhibition above about 25%, passing the limit was not always enough;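 further: 0% = mean of negative control wells and 100% = mean of positive control wells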
Sa growth 42C = blocks Staphylococcus aureus growth; S. aureus RN4220 growth, OD600, 20 h, 42 °C; active compounds read low; relative growth, % (test concentration not listed); hit rate 0.53% among 170,000; AID 720641;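 active means relative growth at most 50% at the other temperature and 20+ points below 30 °C, or under 10% at both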
* hit, by the source's call; x = not tested or not shown.

SMILES	Sa helicase inh	Sa growth 42C
O=C1OC2(O)c3ccccc3C(=O)N2c2ccccc21 (stereo not given)	-21	87
S=c1[nH]c2c(Cl)cc(Cl)cc2o1	-4	3.3*
CN(Cc1ccccc1)S(=O)(=O)c1ccc(C(=O)Nc2nnc(-c3ccco3)o2)cc1	4	83
CC1COC2=C(N3CCN(C)CC3)C(F)=CC3C(=O)C(C(=O)O)=CN1C23 (stereo not given)	-3	-0.5*
CC(C)CN(CC(C)C)Cn1nc(-c2ccc3c(c2)OCO3)oc1=S	-11	70
O=C(O)/C=C/C(=O)c1ccc(C2CCCCC2)cc1	x	-0.9*
O=C(OC[C@@H]1CCCN2CCCCC12)c1ccccc1 (stereo not given in full)	9	93
O=C(c1ccc(F)cc1)N1CCCCC(Sc2nnc3sc4ccccc4n23)C1=O (stereo not given)	17	108
CCCCn1c(C)c(Cc2ccccc2)[nH]c1=O	-9	x
N#C/C(=N\Nc1ccc(F)cc1)C(=O)NCC1CCCO1 (stereo not given)	-15	93
CCN1CCN(C(=O)NC(C(=O)NC2C(=O)N3C(C(=O)O)=C(CSc4nnnn4C)CSC23)c2ccc(O)cc2)C(=O)C1=O (stereo not given)	x	-1.3*
Cc1oc2ncn(C)c(=O)c2c1C(=O)O	4	67
CN(C(=O)Nc1ccc2c(c1)OCCO2)C1CCCCC1	-6	107
COc1ccc(/C(O)=C2\NS(=O)(=O)c3ccccc3C2=O)cc1OC	4	121
CC(NC(=O)c1ccccc1)C1COc2ccccc2O1 (stereo not given)	13	98
CCc1ccc(Nc2c3c(nc4ccccc24)CCCC3)cc1	7	79
COc1ccc(C(=O)Cn2nc(CNc3ccc(Br)cc3)[n+]3c2CCCCC3)cc1	7	1.4*
CC(C)n1c(=S)[nH]c2scc(-c3cccs3)c2c1=O	9	3.9*
O=C(CSc1nc(-c2ccccc2F)nc2cc(=O)[nH]n12)Nc1cccc(C(F)(F)F)c1	x	2.8*
Fc1ccccc1Nc1ncnc2sc(-c3ccccc3)cc12	11	98
CCCN(CCC)C(=O)c1cc2c(=O)n(CC)c3ccccc3c2s1	1	33
CCOC(=O)c1c(-c2ccccc2)oc2ccc(OC)cc12	-13	x
COc1cc(CC(=O)OCC(=O)C(C)(C)C)cc(OC)c1OC	5	82
CC(Nc1nc(C(C)(C)C)cs1)=C(C#N)C#N	7	4.2*
C=CCN(CC=C)Cn1nc(-c2c[nH]c3ccccc23)oc1=S	-7	43*
SMILES	Sa helicase inh	Sa growth 42C
O=C1/C(=C/c2cccs2)SC(=S)N1c1cccc(C(F)(F)F)c1	-3	x
CSc1nnc(-c2ccc(C(C)(C)C)cc2)n1Cc1ccco1	x	85
CCOc1ccc(Cn2nnc3c(=O)[nH]c(C4CCN(C(=O)c5ccccc5)CC4)nc32)cc1	x	-0.3*
O=C(CCc1ccccc1)Nc1nn2c(-c3ccccc3)nnc2s1	7	118
Cc1ccc2c(Cl)cc(Cl)c(OCC(=O)NCc3ccco3)c2n1	-2	-1.6*
COc1ccc(Cl)cc1S(=O)(=O)Nc1ccc(CC(=O)O)cc1	11	81
CN1C(=O)/C(=C2\SC(N3CCCCCC3)=NC2=O)c2ccccc21	43*	111
CC(=O)Nc1ccc(F)cc1NC=C(C#N)C#N	-9	85
Cc1ccc(-c2ccc(O)cc2)cc1	-12	47*
Cc1oc2c(c1C(=O)NCCCn1ccnc1)C(=O)c1ccccc1C2=O	34	-0.8*
Cn1nc(-c2ccccc2)cc1-n1cnc2ccccc21	-23	89
COc1ccc(C(=O)CC(=O)c2ccccc2O)cc1	16	87
CCOC(=O)c1c(C)[n+]([O-])c2ccc3c(non3O)c12	2	78
O=C(Nc1nnc(C2CC2)s1)c1ccc2c(c1)S(=O)(=O)c1ccccc1C2=O	14	88
Cc1cccc(Cc2c(C)nc3c(-c4ccccc4)c(C)[nH]n3c2=O)c1	x	15
Cc1cccc(NC(=O)c2c(NC(=O)C(F)(F)F)sc3c2CCCCC3)c1	x	35
Cc1cc(=S)nc(C(C)C)[nH]1	-6	28*
CCOC(NC(=O)c1ccccc1)(C(F)(F)F)C(F)(F)F	x	114
O=C(NCc1ccco1)c1ccc(Cn2c(=O)c3ccccc3n(Cc3ccccc3F)c2=O)cc1	-18	100
CCC(Sc1ccccn1)C(=O)Nc1ccc(Cl)cn1 (stereo not given)	-2	83
CC1CCc2c(sc3ncn(CC(=O)N4CCCC4)c(=O)c23)C1 (stereo not given)	6	109
CCN1/C(=C/c2scc[n+]2C)C=C(C)c2cc(OC)c3ccccc3c21	-40	-1.3*
O=C(Nc1ccc([N+](=O)[O-])cc1Cl)c1cc(Cl)ccc1O	x	-0.6*
O=c1[nH]c2nonc2nc1Nc1ccccc1F	2	29
Cc1c(CN(C)C)c2c(n1Cc1ccccc1)C(=O)c1ccc(Br)cc1-2	14	93
SMILES	Sa helicase inh	Sa growth 42C
CCC(C)(C)NC(=O)C(NS(=O)(=O)c1cccs1)c1ccccc1 (stereo not given)	x	102
CCCCCN1COc2ccc3c4c(c(=O)oc3c2C1)CCC4	19	101
Cc1cc(C)cc(C(=O)Nc2ccc(-c3ccc(N4CCOCC4)nn3)cc2)c1	7	94
CC1CCN(Cc2nc(-c3cc(C(F)(F)F)cc(C(F)(F)F)c3)no2)CC1	x	113
CN1CCc2c(OCc3ccc(Cl)cc3)cccc2C1=O	15	6.4*
CCOC(=O)CC(=N)N	63*	84
CCOC(=O)c1c(N)sc(SC#N)c1-c1ccccc1	21	4.9*
CC1CCc2cc(F)cc3c(=O)c(C(=O)O)cn1c23 (stereo not given)	x	30
Cc1cc(C(C)(C)CC(C)(C)C)ccc1OCCOCC[N+](C)(C)Cc1ccccc1	x	0.9*
CC1=NN(c2cccc(SC(F)F)c2)C(=O)C1	7	57
CCOC(=O)c1ccc(Nc2nc3nonc3nc2NCc2ccco2)cc1	20	50
C=CCn1c(SC(C)C(=O)NC(N)=O)nc2ccccc2c1=O (stereo not given)	15	104
CCN(CC)CCCNc1nc2cc(OC)c(OC)cc2c2nc(-c3cccnc3)nn12	43	94
Cc1cc(/C=C/C(=O)N(C)Cc2ccco2)c(C)n1-c1ccnn1C(C)C	9	100
CCCCOc1cccc2c1CCN(C)C2=O	6	66
O=c1c2ccccc2c2nc3c(=O)c4ccccc4c3nc12	10	97
N#C/C(=C\Nc1cccc(Cl)c1)S(=O)(=O)Cc1ccco1	x	85
O=C(CCC(=O)N1CCc2ccccc21)Nc1ccc(I)cc1	x	104
CCc1ccc(S(=O)(=O)/N=C2/C=C(Nc3ccccc3)C(=O)c3ccccc32)cc1	9	83

From PubChem BioAssay
